Reference: PubChem BioAssay AID504656 (National Center for Advancing Translational Sciences (NCATS), 2011)
Activity calls are given as the source filed them.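 The calls were made as follows: active = any inhibition of parasite growth seen in the dose series, which yields a fitted potency; inactive = compounds showing no inhibition.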

experiment: Inhibitors of Cruzain: Trypanosoma Cruzi Growth Inhibition Assay; conditions: T. cruzi in NIH/3T3, beta-gal CPRG absorbance, 4 d
Description: Cruzain is a cysteine protease from the tropical parasite Trypanosoma cruzi. This assay protocol is for testing followup compounds for T. Cruzi growth inhibition. See following references for additional details: Jadhav A, et al. J Med Chem. 2010 Jan 14;53(1):37-51. Mott BT, et al. J Med Chem. 2010 Jan 14;53(1):52-60. Ferreira, et al. J Med Chem. 2010 Jul 8;53(13):4891-905. Bettiol E, et al. PLoS Negl Trop Dis. 2009;3(2):e384. Assay Provider: Shoichet, Brian; University of California, San Francisco and Ana Rodriguez, New York University School of Medicine. Screening Center PI: Austin, C.P. Screening Center: NIH Chemical Genomics Center [NCGC]
NIH/3T3 cells and parasites were harvested, washed once and resuspended in DMEM supplemented with 2% FBS and Pen-Strep-Glut. […] Different numbers of NIH/3T3 cells were seeded in 96-well plates. After 3 h, compounds were added at the indicated concentrations and mixed by pipetting. BZN tablets (Rochagan, Roche) dissolved in DMSO and 4uM Amphotericin B solution (Sigma-Aldrich) were used as positive controls. Different numbers of T. cruzi parasites were added in a final volume of 200 ul/well. […] Plates were incubated at 37 degrees C for 4 h and absorbance was read at 590 nm using a Tecan Spectra Mini plate reader. […] The IC50 was determined as the concentration at which the activity (absorbance) was half that in the absence of compound. […]

Row | SMILES | Potency
1 | Cc1ccc(OCCn2c(CCNC(=O)C3CCCCC3)nc3ccccc32)cc1 | 64 µM (active)
